Assay outcomes from PubChem.
Shown are actives, neighbours in structure and some others; about 4.1% of the full set was active somewhere.
hgDAF-12 ag = agonists of H. glycines DAF-12 nuclear receptor; HEK293 GAL4-hgDAF12 UAS-luciferase reporter, agonist luminescence; normalized to butyrate control; activation, % at 6.8 µM; 370,000 tested, 1.8% active;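 active = activation above a cutoff set at the mean of all screened compounds plus 3 SD, cut at about 10% in these data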
ssDAF12 agonist = activators of S. stercoralis DAF-12 nuclear receptor; HEK293 ssDAF-12/GRIP1 lit1-tk-luc reporter, luminescence; % of 3 µM dafachronic acid response; activation, % at 6.8 µM; 370,000 tested, 1% active;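 active = activation above the mean over all tested compounds plus 3 SD, cut at about 0.9% in these data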
DAX1 inh-1 = DAX1 (NR0B1) inhibition, primary screen; HEK293T StAR-luciferase reporter, SF-1/DAX-1 repression relief; inhibition, % at 6.8 µM; 370,000 tested, 1.1% active;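 active = inhibition above the mean over all tested compounds plus 3 SD, cut at about 3.6% in these data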;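 also: higher inhibition means more luminescence from relief of DAX-1 repression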
DAX1 inh-2 = inhibitors of human orphan nuclear receptor DAX1 (NR0B1) | 340,000 tested, 0.99% active | HEK293 Gal4-DAX1 luciferase reporter, luminescence | AID 504766 | P51843 | inhibition, % at 6.75 µM;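 active = inhibition above the mean over all tested compounds plus 3 SD, cut at about 4.2% in these data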;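 also: inhibition shows as a rise in luminescence from relieved DAX1 repression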
Target sequence (P51843 207-470 limits assumed): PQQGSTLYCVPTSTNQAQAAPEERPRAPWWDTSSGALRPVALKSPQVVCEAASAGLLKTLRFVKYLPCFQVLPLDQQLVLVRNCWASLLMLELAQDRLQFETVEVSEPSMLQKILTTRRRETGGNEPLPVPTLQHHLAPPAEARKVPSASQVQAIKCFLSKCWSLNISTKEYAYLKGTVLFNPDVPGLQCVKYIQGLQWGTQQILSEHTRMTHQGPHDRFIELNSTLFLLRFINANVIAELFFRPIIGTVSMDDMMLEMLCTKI
hcDAF12 agonist = H. contortus DAF-12 activation, primary screen; HEK293 hcDAF-12 lit1-tk-luc reporter, luminescence; 0% DMSO, 100% Δ7-dafachronic acid; activation, % at 6.8 µM; 370,000 tested, 1.4% active;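 active = activation above the mean of all tested compounds plus 3 SD, cut at about 5.5% in these data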
Large screens that a line does not name were inactive.

O=C1C2C3C=CC(C4CC34)C2C(=O)N1/N=C/c1c[nH]c2ccccc12 (stereo not drawn)	hgDAF-12 ag 10.5, ssDAF12 agonist 2.2, hcDAF12 agonist 6.0
O=C(CNc1ccccc1)Nc1ccc(F)cc1	hgDAF-12 ag 11, ssDAF12 agonist 0.9
O=C(CNc1cc(S(=O)(=O)N2CCOCC2)ccc1N1CCCC1)Nc1ccc(Cl)cc1F	none
CCCCn1nc2cc(C(=O)NCCc3cccs3)ccc2c1OCC	none
Cn1c(CNc2ccc(F)cc2)nc2ccccc21	hgDAF-12 ag 13, ssDAF12 agonist 3.1, hcDAF12 agonist 6.5
COc1ccc(N2N=NN(C(C)C)C2=C(Cl)c2nnnn2-c2ccc(OC)cc2)cc1	none
CCOC(=O)C1CCN(C(=O)c2cc3cc4ccc(OC)cc4nc3o2)CC1	DAX1 inh-1 3.8
Cc1ccc(C2=NN(C(=O)CCCC(=O)O)C(c3ccco3)C2)cc1 (stereo not drawn)	ssDAF12 agonist 1.1
CC(C)[C@H](NC(=O)c1ccc(Cl)cc1Cl)C(=O)N1CCC[C@H]1C(=O)NCc1ccccc1	none (no result: DAX1 inh-2)
OC(c1ccccc1)(c1nc(-c2ccc(Cl)cc2)cs1)C(F)(F)F (stereo not drawn)	none (no result: DAX1 inh-2)
Cc1[nH]nc(SCC(=O)NC(C)c2ccccc2)c1[N+](=O)[O-] (stereo not drawn)	DAX1 inh-2 4.3
COc1ccc(C(=O)Nc2cnc3ccccn3c2=O)cc1	hgDAF-12 ag 11.7
Cc1cccc(C(=O)Nc2ccc3c(c2)ncn3C)c1	hgDAF-12 ag 11.2
O=c1c(-c2ccccc2)c[nH]n1-c1cccc([N+](=O)[O-])c1	DAX1 inh-2 8.3
O=C(Nc1ccc(Cl)cc1)c1ccco1	DAX1 inh-2 5.2
O=C(CN1CCN(S(=O)(=O)c2ccc(Br)cc2)CC1)c1ccc(O)c(O)c1	hcDAF12 agonist 5.9
CCOC(=O)Cc1csc(NC(=O)c2cc3ccccc3o2)n1	none
CN(C)CCNC(=O)c1ccccc1	none
COc1ccccc1CC(=O)NCC(c1ccco1)N1CCCCC1 (stereo not drawn)	DAX1 inh-2 4.6
C=CCSc1[nH]c(=O)cc(C)c1C(N)=O	DAX1 inh-2 5.1
CC(=O)N1CCc2cc(S(=O)(=O)N3CCOCC3)ccc21	DAX1 inh-2 4.6
OC1COC(c2ccccc2)OC1C1OC(c2ccccc2)OCC1O (stereo not drawn)	DAX1 inh-2 4.9
CN(C)c1ccc(C(=O)/C=C/c2ccco2)cc1	hgDAF-12 ag 13, ssDAF12 agonist 0.9
Cc1ccccc1-c1cc2c(c3c1ccn3C)C1CCC2O1 (stereo not drawn)	DAX1 inh-1 3.8 (no result: DAX1 inh-2)
Cc1cc(=O)c(C(=O)O)nn1-c1ccccc1F	none
Fc1cccc(CSc2nnc3c(n2)[nH]c2ccccc23)c1	none
Cc1ccc(-n2c(Cc3cccs3)nnc2SCC(=O)Nc2ccc(OCc3ccccc3)cc2)cc1	none (no result: DAX1 inh-2)
CCCCNC(=O)c1ccc(NC(=O)C2CCCO2)cc1 (stereo not drawn)	none
CCOc1cc(/C=C(/C#N)c2nc3ccccc3[nH]2)ccc1Oc1ccc([N+](=O)[O-])cn1	hcDAF12 agonist 5.8
O=C(O)[C@@H]1C[C@@H](O)CN1	none (no result: DAX1 inh-2)
CCC(C)CNC(=O)c1oc(=O)c2ccccc2c1-c1ccc(C)cc1 (stereo not drawn)	none (no result: DAX1 inh-2)
COc1cc(/C=N/NS(=O)(=O)c2ccc(C)cc2)ccc1OCc1ccc(C(=O)O)cc1	hgDAF-12 ag 13
O=C(Nc1ccc(F)cc1)C(c1ccccc1)N1CCN(C(=O)c2ccco2)CC1 (stereo not drawn)	DAX1 inh-2 4.7
Cc1nnc(NC(=O)CSc2nnc(C)n2Cc2ccccc2)s1	none
O=C(Nc1nnc(-c2ccc(F)cc2)s1)C1CCN(S(=O)(=O)c2ccc(Cl)cc2)CC1	none
Cc1cc(/C(N)=N/OC(=O)c2ccc(Cl)cc2)no1	hgDAF-12 ag 11 (no result: DAX1 inh-2)
Cn1c(SCC(=O)NNC(=O)c2ccccc2O)nnc1-c1ccccc1	hcDAF12 agonist 6.1
COc1ccc(S(=O)(=O)N2CCC(C(=O)N[C@@H](C)C(=O)NCc3ccccn3)CC2)cc1	none
O=C(Nc1ccc(NC(=O)c2ccc(Cl)cc2Cl)cc1)c1ccc2c(c1)OCO2	none
NC(=O)CSc1ccc(F)cc1	none
COc1ccc(N/C=C/C(=O)c2ccc(C)cc2)c([N+](=O)[O-])c1	DAX1 inh-1 3.6
COc1ccc(Cc2c(-c3ccccc3)nc3ccc(Br)cn23)c(C)c1	hgDAF-12 ag 13 (no result: DAX1 inh-2)
Cc1cc2ccccn2c1C(=S)NC(=O)c1ccccc1	none
Cc1ccc(S(=O)(=O)N2CC(C)N(C(=O)N3CCOCC3)C2)cc1 (stereo not drawn)	none
N/C(=N\OC(=O)C1CCCCC1)c1ccccn1	hgDAF-12 ag 11.7
CN(C)c1ccc(C(=O)/C=C/c2ccccc2)cc1	none
O=C(Nc1cnc2ccccn2c1=O)c1ccc(F)cc1	hgDAF-12 ag 10.6
CC(=O)n1c2c(c3ccccc31)OC(N)=C(C#N)C2c1ccc(C(C)C)cc1 (stereo not drawn)	hcDAF12 agonist 5.6
O=C(NCc1ccc(Cl)cc1)c1ccc(CSc2nc3ccncc3[nH]2)cc1	none
O=S(=O)(c1ccccc1F)N1CCN(Cc2nc3ccccc3[nH]2)CC1	none
CC(C)(C)N=Cc1cc(-c2ccccc2)sc1O	hgDAF-12 ag 12.1
Cc1nn(C)c(C)c1CN(Cc1nc(CCC(C)C)no1)C(C)C	none
Cc1ccc(CNc2ncnc3ccc(-c4ccoc4C)cc23)o1	none (no result: DAX1 inh-2)
Cc1ccc(OCCOc2ccc(Cl)cc2Cl)c(Br)n1	hgDAF-12 ag 12 (no result: DAX1 inh-1, DAX1 inh-2)
COc1ccc(NC(=S)N2CCC(c3ccccc3)C2)cc1 (stereo not drawn)	hgDAF-12 ag 11.9
NS(=O)(=O)c1cccc(NC(=O)CSc2nc3ccccc3c(=O)n2CC2CCCO2)c1 (stereo not drawn)	none
Cc1ccnc(NC(=O)CNC(=O)c2cccs2)c1	none
COc1cccc(-c2nc3nc(C)cc(C)n3c2NC2CCCC2)c1	none (no result: DAX1 inh-2)
COc1ccc(Cc2nc(-c3ccccc3)no2)cc1	hgDAF-12 ag 13
C[C@H]1COc2cc(N3CCCC3)ccc2S(=O)(=O)N1C	none (no result: DAX1 inh-2)
CN(C)/C=C/C(=O)c1ccc2noc(-c3ccc(F)cc3)c2c1	DAX1 inh-2 4.8
O=C(NCc1ccccc1)c1cc(C2CCCN(C(=O)CCCc3ccccc3)C2)on1 (stereo not drawn)	none (no result: DAX1 inh-2)
